Screening data (PubChem)
The list is not random: actives were taken first. Their share in the collection is about 3.3%.
AmpC detergent = AmpC beta-lactamase inhibition with detergent present; 370,000 compounds, 0.041% hits; AID 485294; Potency, µM (titrated, usually from 114 µM), for the others: at the highest dose activity change, negative = inhibition, usual class: inhibitors; P00811; AmpC hydrolysis of nitrocefin, absorbance 480 nm, 0.01% Triton;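 also: 0% = no-compound wells and -100% = no-enzyme wells; nearly all actives have a fitted effect of over 25% in size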
Target sequence (P00811 whole entry, looked up): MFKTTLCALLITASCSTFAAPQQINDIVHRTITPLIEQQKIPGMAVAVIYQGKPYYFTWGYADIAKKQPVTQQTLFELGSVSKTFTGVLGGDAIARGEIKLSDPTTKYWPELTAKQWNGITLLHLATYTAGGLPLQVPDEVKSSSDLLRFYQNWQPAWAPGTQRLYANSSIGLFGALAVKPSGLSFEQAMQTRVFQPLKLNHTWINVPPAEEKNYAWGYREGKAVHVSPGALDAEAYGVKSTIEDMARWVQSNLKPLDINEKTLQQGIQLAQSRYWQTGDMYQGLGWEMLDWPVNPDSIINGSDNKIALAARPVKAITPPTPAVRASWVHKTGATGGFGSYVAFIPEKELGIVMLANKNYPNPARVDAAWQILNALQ
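20 mM phosphate pH 7.0 + 0.01% (detergent screen) or 0.0001% Triton X-100; 5.3 nM AmpC reagent; cpd preinc 15 min RT; nitrocefin (800 uM stock) to start; A480 q20 s × 4 min; Activity was normalised to no-enzyme and no-compound control wells.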
AmpC no deterg = inhibitors of E. coli AmpC beta-lactamase without detergent; P00811; AmpC nitrocefin hydrolysis, absorbance 480 nm, 0.0001% Triton; Potency, µM (series often up to 57.1 µM), for the others: at the top dose activity change, negative = inhibition, most hits filed as inhibitors; 330,000 compounds, 0.52% hits; AID 485341;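 also: plate controls were no compound for no effect and no enzyme for full effect; nearly all actives have a fitted effect of over 20% in size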
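AmpC (5.3 nM in the dispensed reagent) in 20 mM phosphate pH 7.0 with 0.01% (detergent screen) or 0.0001% Triton X-100 was preincubated with compounds for 15 min at room temperature. Nitrocefin was then added from an 800 uM solution, and hydrolysis was followed at 480 nm.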
TbPYK inhibitor = inhibitors of Trypanosoma brucei pyruvate kinase. 410,000 compounds, 0.12% hits. Potency, µM (doses to about 76.8 µM), inactives show top-dose activity, negative = inhibition, usual class: inhibitors. Q57TT1. TbPYK enzyme, Kinase-Glo Plus ATP luminescence, 45 min; also: % is scaled to controls: 0 for no effect and ±100 for the full control effect; nearly all actives have a fitted effect of over 50% in size
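TbPYK + substrate in 50 mM TEA pH 7.2, 100 mM KCl, 10 mM MgCl2, 0.05% BSA, 0.01% Tween-20; cpd pinned; ADP 130 uM final; 45 min RT; Kinase-Glo Plus 10 min; luminescence endpoint.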
RE007 growth inh = less growth of the S. pombe RE007 Vpr strain. S. pombe RE007 Vpr strain, BacTiter-Glo ATP luminescence, 24 h. Potency, µM (doses to about 92.2 µM), inactives show at the highest dose activity change, negative = less growth, usual class: inhibitors. 360,000 compounds, 0.21% hits; active = well fitted falling curve with a large enough effect; inconclusive = small, poorly fitted or top-dose-only effect; inactive = no such curve, though single readings can be large or run the other way; also: % is scaled to controls: 0 for no effect and ±100 for the full control effect; nearly all actives have a fitted effect of over 50% in size
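Fission yeast strain RE007, carrying one chromosomally integrated HIV-1 vpr copy, was seeded at OD 0.01 in PMG+AL medium with 23 nL pinned compound. After 24 h at 30 °C and 99% humidity, viability was read by BacTiter-Glo luminescence.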
SARS PLP yeast = SARS-CoV PLP inhibition in yeast | S. cerevisiae expressing SARS-CoV PLpro, growth rescue | Potency, µM (highest dose often 32.9 µM), for the others: at the top dose activity, positive = growth rescue, actives largely listed as activators | 330,000 compounds, 0.19% hits; calls by dose curve; also: 0% is about no effect; nearly all actives have a fitted effect of over 55% in size
Sm TGR block = inhibitors of Schistosoma mansoni thioredoxin glutathione reductase; Q962Y6; purified TGR, DTNB reduction, TNB absorbance 405 nm; Potency, µM (titrated, usually from 114 µM), without a hit: top-dose activity change, negative = inhibition, usual class: inhibitors; 360,000 compounds, 3% hits; also: % is scaled to controls: 0 for no effect and ±100 for the full control effect; nearly all actives have a fitted effect of over 60% in size
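Kinetic colorimetric format: TGR-catalysed, NADPH-driven DTNB reduction monitored via TNB absorbance. Enzyme dispensed at 20 nM; compound exposure 15 min at room temperature before reaction start.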
Active calls of the source: *; [ ] = dose if it differs, or a comment. Unless noted, calls follow the shape of the dose curve; as a rule, active = well fitted curve in the direction sought with a large enough effect; inconclusive = small, poorly fitted or top-dose-only effect, or another doubt; inactive = no such curve, though single readings can be large; an effect the other way counts as inactive or inconclusive. Potency is read from the fitted curve at half-maximal effect.

Screening Cc1ccc(Cn2cc(CCC(=O)NC3CCC(C)CC3)c3ccccc32)cc1 (stereo not given) returned AmpC detergent 21%, TbPYK inhibitor -1% and Sm TGR block 8%.
Screening CCOC(=O)N1CCc2c(sc(NCc3cccs3)c2C(=O)Nc2cc(Cl)ccc2OC)C1 returned AmpC detergent 10%, TbPYK inhibitor inconclusive and Sm TGR block -34%.
`Cc1ccc(-c2nc3nc(C)cc(N4CCN(c5cccc(C)c5C)CC4)n3n2)cc1` gave AmpC detergent 8%, TbPYK inhibitor -3% and Sm TGR block 56µM*.
O=C(CCC1N=C2c3ccccc3N=C(SCc3cccc(F)c3)N2C1=O)NCc1cccs1 (stereo not given) was read as AmpC detergent -4%, TbPYK inhibitor 0% and Sm TGR block 4%.
For COc1ccccc1N1CCN(C(=O)N2CCOCC2)CC1 the results were AmpC detergent -9%, AmpC no deterg -10%, TbPYK inhibitor 3%, RE007 growth inh -3%, SARS PLP yeast 1% and Sm TGR block 2%.
`COc1ccc(CCNC(=O)CCc2c(C)nc3c(c(C)nn3-c3ccc(C)cc3)c2C)c(OC)c1` gave AmpC detergent -4%, TbPYK inhibitor -11% and Sm TGR block -10%.
Screening COc1ccc(-c2nc(CS(=O)CC(=O)NC3CCCCC3C)c(C)o2)cc1 (stereo not given) returned AmpC detergent -10%, AmpC no deterg 70%, TbPYK inhibitor -8%, RE007 growth inh 8%, SARS PLP yeast 0% and Sm TGR block inconclusive.
For CCc1ccccc1NC(=O)c1cnc(N2CCCCC2)c2ccccc12 the results were AmpC detergent 5%, TbPYK inhibitor -1% and Sm TGR block 5%.
`CCCOc1ccccc1NC(=O)/C=C/C(N)=O` gave AmpC detergent -5%, AmpC no deterg -5%, TbPYK inhibitor -12%, RE007 growth inh inconclusive, SARS PLP yeast -37% and Sm TGR block 3.2µM*.
For Cc1cc(=O)n(CC(=O)O)c2ccccc12 the results were AmpC detergent 5%, AmpC no deterg -15%, TbPYK inhibitor -1%, RE007 growth inh 5%, SARS PLP yeast 0% and Sm TGR block 13%.
Screening Oc1ccc(-c2n[nH]c(=S)n2-c2ccc3c(c2)OCCO3)c(O)c1 returned AmpC detergent -8%, AmpC no deterg -15%, TbPYK inhibitor 2.8µM*, SARS PLP yeast -10% and Sm TGR block -6%.
For Cc1cc(=O)oc2cc(OCC(=O)NCCCN3CCCC3=O)c(Cl)cc12 the results were AmpC detergent 6%, AmpC no deterg -4%, TbPYK inhibitor 0%, RE007 growth inh -10%, SARS PLP yeast 2% and Sm TGR block 79µM*.
`CCc1ccc(-c2nc(CS(=O)CC(=O)NC3CCCCCC3)c(C)o2)cc1` (stereo not given) gave AmpC detergent 3%, AmpC no deterg 101%, TbPYK inhibitor -24%, RE007 growth inh 2% and Sm TGR block 7.9µM*.
`Cc1nnc(NC(=O)CSc2nnc(Cc3cccn3C)n2C)s1` gave AmpC detergent 5%, AmpC no deterg 32µM*, TbPYK inhibitor 2%, RE007 growth inh 0%, SARS PLP yeast 10% and Sm TGR block inconclusive.
For CC(=O)NCCNC(=O)CCCc1nnc2n(CC(C)C)c(=O)c3sccc3n12 the results were AmpC detergent 4%, TbPYK inhibitor 3% and Sm TGR block -2%.
For C[CH2][Hg][S]c1ccccc1C(=O)O the results were TbPYK inhibitor 11µM* and RE007 growth inh -21%.
`CC1Oc2ccccc2N(CC(=O)NCCc2ccccc2)C1=O` (stereo not given) gave AmpC detergent 40µM*, AmpC no deterg -2%, TbPYK inhibitor -1%, RE007 growth inh -20%, SARS PLP yeast 7% and Sm TGR block -7%.
For Cc1cccc(C(=O)Nc2cc3c(cc2N2CCCCC2)n(C)c(=O)n3C)c1 the results were AmpC detergent 0%, TbPYK inhibitor 2% and Sm TGR block -11%.
Screening COc1cccc(Cn2c(CNC(=O)c3cc([N+](=O)[O-])ccc3Cl)nc3cccnc32)c1 returned AmpC detergent -3%, TbPYK inhibitor 2% and Sm TGR block -10%.
For Cc1ccc(S(=O)(=O)N(Cc2n[nH]c(=S)n2-c2ccccc2)c2ccccc2)cc1 the results were AmpC detergent 2%, AmpC no deterg -42%, TbPYK inhibitor 7.9µM*, RE007 growth inh 10%, SARS PLP yeast 0% and Sm TGR block -17%.
Cc1ccc(C(=O)Cc2ccccc2)c(O)c1 was read as TbPYK inhibitor 3% and RE007 growth inh -14%.
COc1cc2c(cc1OC)C1=C(C#N)CN(CC(=O)O)CN1CC2 was read as AmpC detergent -11%, AmpC no deterg 46%, TbPYK inhibitor -4%, RE007 growth inh 6%, SARS PLP yeast -6% and Sm TGR block 35µM*.
CCOC(=O)N1CCC2(CC1)C(C#N)=C(N)Oc1n[nH]c(CSc3ccc(C)cc3)c12 was read as AmpC detergent 4%, AmpC no deterg 1%, TbPYK inhibitor 6%, RE007 growth inh 25%, SARS PLP yeast 0% and Sm TGR block -1%.
Screening Cc1cc(C)cc(NC(=O)CSc2ccc(-c3ccccn3)nn2)c1 returned AmpC detergent 1%, AmpC no deterg -5%, TbPYK inhibitor -2%, RE007 growth inh 0%, SARS PLP yeast inconclusive and Sm TGR block 0%.
CS(=O)(=O)N(CC(=O)N1CCCC1)Cc1ccc(F)cc1 was read as AmpC detergent -1%, AmpC no deterg -5%, TbPYK inhibitor 6%, RE007 growth inh 0%, SARS PLP yeast 1% and Sm TGR block 40µM*.
Screening CC(C)c1ccc(C2c3c(-c4ccccc4O)n[nH]c3C(=O)N2Cc2ccncc2)cc1 (stereo not given) returned AmpC detergent 21%, TbPYK inhibitor 1% and Sm TGR block 3%.
Cc1ccc(-c2nc(CS(=O)CC(=O)NC3CC3)c(C)o2)cc1 (stereo not given) was read as AmpC detergent -3%, AmpC no deterg -8%, TbPYK inhibitor 0%, RE007 growth inh -4%, SARS PLP yeast 2% and Sm TGR block inconclusive.
